From PubChem
Hits are enriched below; roughly 19% of the tested compounds scored in any of these assays.
TDP1 cell CPT: growth inhibition of DT40 Tdp1-/-;hTDP1 cells with camptothecin (screen for TDP1 inhibitors). AID 686979. Potency, µM (series often up to 46.2 µM), most hits filed as inhibitors. chicken DT40 Tdp1-/-;hTDP1 cells + 20 nM CPT, ATP luminescence, 48 h. 12% of 420,000 active; also: nearly all actives have a fitted effect of over 55% in size
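Chicken DT40 Tdp1-/- cells stably complemented with human TDP1 were seeded at 400 cells/well in medium containing 20 nM camptothecin, exposed to pin-transferred compounds, and grown at 37 °C for at least 48 hr. Viability was read as ATP luminescence.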
DT40 TDP1 no CPT: qHTS for Inhibitors of human tyrosyl-DNA phosphodiesterase 1 (TDP1): qHTS in cells in absence of CPT; DT40 Tdp1-/- hTDP1 cells, no CPT, ATP luminescence, 48 h; 15% of 420,000 active; Potency, µM (doses to about 46.2 µM), most hits filed as inhibitors; also: nearly all actives have a fitted effect of over 55% in size
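Cells were dispensed at 400 per well, compounds added by pin tool, plates incubated ≥48 hr at 37 °C, then CellTiter-Glo added for 30 min at room temperature before luminescence reading. Line: DT40 Tdp1-/- complemented with hTDP1; camptothecin omitted.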
HT1080NT lethal: kills 2HG-producing HT-1080-NT fibrosarcoma cells; HT-1080-NT fibrosarcoma viability, CellTiter-Glo ATP luminescence, 48 h; Potency, µM (doses to about 46.1 µM), hits mostly cytotoxic; 1.6% of 360,000 active;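 also: NT is the 2HG producing partner of a matched IDH1 knockdown line; nearly all actives have a fitted effect of over 55% in size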
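HT-1080-NT; 750 cells/well; 5% FBS RPMI; 48 h compound, 37 degrees C; CellTiter-Glo luminescence; curve fitting and curve-class assignment.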
IL1B secr inh: inhibitors of inflammasome signaling (IL-1 beta secretion); THP-1 LPS/ATP IL-1B secretion, AlphaLISA, 16 h; active compounds read low; activity change, % at 57.5 µM; 4.7% of 360,000 active; AID 743279; in the data active = activity change below about -50%; inconclusive = mostly about -30% to -49%
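THP-1 cells pretreated 1 hr with compounds (up to 57.5 uM final), then stimulated with LPS (250 ng/mL final) plus ATP (1.25 mM final); secreted IL-1B measured by AlphaLISA after 16 hr, decreased signal indicating inhibition.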
HT1080 IDH1KD tx: HT-1080 IDH1 knockdown cell toxicity (counter line) | Potency, µM (doses to about 46.1 µM), usual class: cytotoxic | 2% of 360,000 active | HT-1080 IDH1 knockdown viability, ATP luminescence, 48 h
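Using the IDH1-knockdown HT-1080 line run in the same batch and compound series as the NT line, viability after 48 h at 37 °C was determined by CellTiter-Glo luminescence and expressed as % activity.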
Numbers stand for hits; n = inactive; u = inconclusive; x = not tested or not shown; ! = not active in a repeat; [ ] = dose if it differs, or a comment. Unless noted, calls follow the shape of the dose curve; as a rule, active = well fitted curve in the direction sought with a large enough effect; inconclusive = small, poorly fitted or top-dose-only effect, or another doubt; inactive = no such curve, though single readings can be large; an effect the other way counts as inactive or inconclusive.

SMILES	TDP1 cell CPT	DT40 TDP1 no CPT	HT1080NT lethal	IL1B secr inh	HT1080 IDH1KD tx
O=C(Nc1ccc(Cl)cc1)Nc1nccs1	4.1µM	2.9µM	7.3µM	n	7.3µM
CC(=O)O[C@H]1C[C@H](O[C@H]2[C@@H](O)C[C@H](O[C@H]3[C@@H](O)C[C@H](O[C@H]4CC[C@@]5(C)[C@H](CC[C@@H]6[C@@H]5C[C@@H](O)[C@]5(C)[C@@H](C7=CC(=O)OC7)CC[C@]65O)C4)O[C@@H]3C)O[C@@H]2C)O[C@H](C)[C@H]1O[C@@H]1O[C@H](CO)[C@@H](O)[C@H](O)[C@H]1O	0.38µM	0.34µM	x	x	x
C[C@]12CCC3C(CC[C@@H]4C[C@H](O)CC[C@]34C)C1CCC2=O (some centres undefined)	u	u	n	n	n
O=C1Nc2ccccc2Sc2ccccc21	n	n	n	n	n
CC(C)C[C@H](NC(=O)[C@H](Cc1ccccc1)NC(=O)CNC(=O)CNC(=O)[C@@H](N)Cc1ccc(O)cc1)C(=O)N[C@@H](CCCN=C(N)N)C(=O)N[C@@H](CCCCN)C(=O)N[C@@H](Cc1ccc(O)cc1)C(=O)N1CCC[C@H]1C(=O)N[C@@H](CCCCN)C(=O)O	n[4.12 µM]	n[4.12 µM]	x	x	x
CCCc1nc2ccccc2c(=O)n1-c1ccccc1OC	u	21µM	n	n	n
FC(F)(F)c1ccccc1CNCCc1c[nH]c2ccccc12	u	15µM	n	n	n
Cc1[nH]c2ccccc2c1C1=CCNCC1	u	u	n	n	n
CNC(C)C(O)c1ccc(O)cc1 (centres undefined)	n	n	x	x	x
COC(=O)C1=C(c2cccc(OCc3ccccc3)c2)C[C@@H]2CC[C@H]1N2C(=O)NCc1ccccc1C(F)(F)F	20.6µM	23.1µM	n	n	n
CCOc1cc(CNC(C)C(O)c2ccccc2)cc(Cl)c1OCC (centres undefined)	u	u	u	u	n
CN1CCC(OC(=O)C2c3ccccc3Oc3ccccc32)CC1	n	n	n	n	n
COc1ccccc1OCCCn1cc(C(C)=O)c2ccccc21	u	18µM	n	n	n
Cc1c(NP(=S)(C(C)(C)C)C(C)(C)C)c(=O)n(-c2ccccc2)n1C	n	n	n	n	n
O=C(CCN1CC1)OCCOC(=O)CCN1CC1	5.17µM	4.61µM	n	n	n
CC(=O)OC1CC(OC2C(O)CC(OC3C(O)CC(OC4CCC5(C)C(CCC6C5CCC5(C)C(C7=CC(=O)OC7)CCC65O)C4)OC3C)OC2C)OC(C)C1OC1OC(CO)C(O)C(O)C1O (centres undefined)	0.58µM	0.41µM	0.082µM	-71	0.052µM
C/C=C(\C)C(=O)N[C@@H](c1ccccc1)[C@@H](O)C(=O)O[C@H]1C[C@@]2(O)[C@@H](OC(=O)c3ccccc3)C3[C@](C)(C(=O)[C@H](OC(C)=O)C(=C1C)C2(C)C)[C@@H](O)C[C@H]1OC[C@@]31OC(C)=O (some centres undefined)	0.013µM	0.0103µM	u	n	u
CCOc1ccc(-n2c(-c3cccs3)nc3ccccc3c2=O)cc1	u	u	n	n	n
CC1(C)C(O)CC(O)[C@]2(C)C1CC(=O)[C@]1(C)C2CC[C@@]2(C)C(c3ccoc3)OC(=O)C3OC321 (some centres undefined)	u	n	x	x	x
Cc1cc(C)cc(OCC(=O)Nc2ccc(-c3nc4ccccc4s3)cc2)c1	10µM	9.2µM	x	x	x
CCCCn1c(O)c(C(C)=NCCc2ccccc2)c(=O)[nH]c1=O	u	u	n	n	n
COc1ccc(-c2nnc(Nc3nc4c(OC)cccc4s3)o2)c(OC)c1	4.6µM	4.1µM	4µM	n	3.2µM
CCCOC(=O)C1=C(C)CS[C@@H]2[C@H](NC(=O)COc3ccccc3)C(=O)N12	20µM	u	x	x	x
CCOc1cc(CNC2CCCC2)cc(Cl)c1OCc1ccc(F)cc1	15µM	23µM	u	-80	u
COc1cccc(NC2=NCCCS2)c1	n	n	n	n	n
SMILES	TDP1 cell CPT	DT40 TDP1 no CPT	HT1080NT lethal	IL1B secr inh	HT1080 IDH1KD tx
COC(=O)[C@@H](Cc1ccccc1)N(Cc1ccccc1)S(=O)(=O)N(Cc1ccccc1)[C@H](Cc1ccccc1)C(=O)OC	23.1µM	10µM!	n	n	n
CN(C)C1(CNC(=O)Nc2ccc(Cl)c(Cl)c2)CCCCC1	u	u	20.6µM	-72.4	u
CCOC(=O)c1c(N)n(Cc2ccco2)c2nc3ccccc3nc12	u	u	n	n	n
COc1ccccc1OCCCn1cc(C(=O)C2CC2)c2ccccc21	u	u	n	n	n
COC(=O)C1=C(c2cc3ccccc3s2)C[C@@H]2CC[C@H]1N2C(=O)NCCNC(C)=O	n	n	n	n	n
Fc1ccccc1CCNCc1ccccc1	n	n	n	n	n
CCCc1nc2ccccc2c(=O)n1-c1ccc(OC)cc1	u	23µM	n	n	n
NC(=O)c1ncn([C@@H]2O[C@H](CO)[C@@H](O)[C@H]2O)n1	1.5µM	1µM	x	n	x
Cc1cccc(CN2CC=C(c3noc(CCC(=O)Nc4ccc(C)c(F)c4)n3)CC2)c1	16µM	13µM	x	x	x
C/C(=N\Nc1cccc2ccccc12)c1c(O)n(Cc2ccccc2)c(=O)[nH]c1=O	16.4µM	20.6µM	n	n	n
O=C(c1csc2c1CCCCC2)N1CCC2(CC1)OCCO2	n	n	n	n	n
CC(=O)c1ccc(Oc2ccc(C(=O)c3ccc(C)c(C)c3)cc2[N+](=O)[O-])cc1	8.2µM	2.31µM	n	n	n
CC1CN(c2cc([N+](=O)[O-])ccc2Cl)CC(C)N1 (centres undefined)	n	n	n	n	n
CCOP(=O)(OCC)Oc1cc(C)c(N(C)C)c(C)c1	n	u	n	n	n
CCCSc1nc2ccccc2c(=O)n1-c1ccccc1OC	u	21µM	x	x	x
Cc1ccc(-n2nc3c(=O)n(CC(=O)NCC(C)c4ccccc4)nc(C)c3c2C)cc1 (centres undefined)	21µM	u	x	x	x
COc1ccc(-n2nc(C(=O)NCC(=O)N3CCC4(CC3)OCCO4)c3ccccc3c2=O)cc1Cl	n	u	n	n	n
C[C@]12CC[C@H](O)C[C@@H]1CC[C@@H]1[C@@H]2CC[C@]2(C)[C@@H](C(=O)O)C[C@@H]12	n	n	n	n	n
COC(=O)C1=C(c2ccc(C(C)=O)cc2)C[C@@H]2CC[C@H]1N2C(=O)N1CCC(C)CC1	18µM	21µM	n	n	n
COc1ccccc1OCCCn1cc(C=O)c2ccccc21	u	21µM	n	u	n
CC(C)[C@]1(O)[C@@H](OC(=O)c2ccc[nH]2)[C@@]2(O)[C@@]3(C)C[C@]4(O)O[C@@]5([C@H](O)[C@@H](C)CC[C@]35O)[C@@]2(O)C41C	n	u	x	x	x
O=C1C=CC(=O)C2C1C1(Cl)C(Cl)=C(Cl)C2(Cl)C1(Cl)Cl (centres undefined)	u	u	n	-103	n
O=[N+]([O-])[N-][n+]1cnn(Cc2ccccc2)c1	n	n	n	n	n
